The values that follow come from PubChem BioAssay (EPA / NIEHS).

Structures are written as SMILES. Several values for one entry are separate records, joined by “and”; a condition that tells them apart may be missing. Equal entries are not always repeated. Some compounds were tested as several samples or in several runs, with calls that do not always agree. Activity calls are given as the source filed them. The calls were made as follows: active = hit-call score of the fitted dose curve at least 0.9, where 1 is the maximum; inactive = score below 0.9.

Read-out in this assay: Tissue Factor, F3 (gene 2152)
As to the kind of experiment: BSK_LPS_TissueFactor: BioMAP Diversity Plus: LPS Assay for Tissue Factor Biomarker Activity (AID 2283084). Particulars: primary human HUVEC with PBMC; actives raise or lower the signal. As for the experimental part:
BSK_LPS is a cell-based, multiplexed-readout assay that uses umbilical vein endothelium and peripheral blood mononuclear cells, a human vascular primary cell co-culture, with measurements taken at 24 hours after chemical dosing in a 96-well plate.BSK_LPS_TissueFactor is an assay component measured in the BSK_LPS assay. It measures CD142 Tissue Factor antibody related to regulation of gene expression using ELISA technology.Data from the assay component BSK_LPS_TissueFactor was analyzed into 1 assay endpoint. This assay endpoint, BSK_LPS_TissueFactor, was analyzed with bidirectional fitting relative to DMSO as the negative control and baseline of activity. Using a type of binding reporter, gain or loss-of-signal activity can be used to understand changes in the signaling as they relate to the gene F3. Furthermore, this assay endpoint can be referred to as a primary readout, because this assay has produced multiple assay endpoints where this one serves a signaling function. To generalize the intended target to other relatable targets, this assay endpoint is annotated to the cytokine intended target family, where the subfamily is coagulation factor.
The levels of cell surface (or secreted, indicated by the prefix "s") biomarker endpoints were measured by ELISA. Overt cytotoxicity to cells in confluent adherent cultures (all systems other than the BT system) was assessed by measuring total protein levels using sulforhodamine B (SRB) staining in parallel cultures at the time of biomarker measurements, indicated as SRB endpoints. For proliferation assays for adherent cell types, individual cell types are cultured at sub-confluence and relative cell numbers quantified by SRB staining at time points optimized for each system (48 h: 3C and CASM3C systems; 72 h: BT and HDF3CGF systems; 96 h: SAg system). SRB was performed by staining cells with 0.1% SRB after fixation with 10% TCA and reading wells at 560 nm.Viability and proliferation of PBMC (T cells) was quantified by Alamar Blue reduction for the SAg and BT systems. For PBMC viability (referred to as PBMC Cytotoxicity within the assay endpoint names), cells were plated (75,000/well in a 96-well plate) and then chemical samples added for 1 h before addition of activators, SEB and TSST-1 (20 ng/mL final concentration each). Cells were incubated for 90 h. Then, Alamar Blue (20 uL/well) (Invitrogen, Cat DAL1100) was added for 6 h, and the plates were read with a fluorescence microplate reader at 546/580 nm (excitation/emission). For PBMC proliferation, cells were plated and activated as above but incubated for only 16 h prior to addition of Alamar Blue. Plates were read after 6 h.
For `C=CCOCC(O)CCl` (configuration not stated), the outcome was inactive. In general, AC50 refers to the midpoint of the concentration-response curve, whichever way the signal moves. `Nc1ccc(N)c(Cl)c1`: the AC50 was 3.97 µM (active) and 3.44 µM (active). As for `C/C=C\C/C=C/CCCCCCCCOC(C)=O`, the AC50 is 30.4 µM (active).

Regarding `CCCCC(CC)COCC1CO1` (configuration not stated), the result was inactive. On to `CCO[Si](C)(OCC)OCC`, for which the result was inactive. Take `c1ccc(-c2ccccn2)nc1`: the outcome was inactive.

As to `COCc1c(C(C)C)nc(C(C)C)c(/C=C/[C@@H](O)C[C@@H](O)CC(=O)O)c1-c1ccc(F)cc1`, the AC50 was 0.00778 µM (active).

As for `CCCCC(CC)COC(=O)c1ccccc1O` (configuration not stated), the outcome was inactive. On the same count and under the same terms, in the case of `C=C[Si](OC(C)=O)(OC(C)=O)OC(C)=O` it was “inactive”. Take `O=Nc1ccc(O)cc1`: the outcome was inactive.

Consider `CCOc1nc(F)cc2nc(S(=O)(=O)Nc3c(Cl)cccc3C(=O)OC)nn12`, for which the outcome was inactive. In the case of `C=CC=CC=CCCCCC`, the outcome was inactive. As for `CC(C)C(=O)C(C)C`, the result was inactive. Turning to `CCCCNc1ccc(NCCCC)c2c1C(=O)c1ccccc1C2=O`, the outcome was inactive. For the compound `O=C(Cl)c1cc(C(=O)Cl)cc(C(=O)Cl)c1`, the half-maximal activity concentration (AC50) is 33 µM (active). With `c1ccc2c(c1)ccc1cc3c(ccc4ccccc43)cc12`, the outcome was inactive and the AC50 was 0.0342 µM (active). For the compound `C#CC1(O)CC[C@H]2[C@@H]3CCC4=CCCC[C@@H]4[C@H]3CC[C@@]21C` (some centres not stated), the AC50 was 31.2 µM (active). On to `CCCCCCCCCCCCCCCC[N+](C)(C)CC`, for which the AC50 is 2.36 µM (active).

As to `CCCCCCCCc1ccc(Nc2ccc(CCCCCCCC)cc2)cc1`, the result was inactive. Still for that read-out and setting: then `CCO[Si](CCCN=C=O)(OCC)OCC`, with “inactive”. As to `C=CC(=O)OCC(Br)CBr` (configuration not stated), the half-maximal activity concentration (AC50) is 16.7 µM (active). In the case of `C=CCOc1c(Br)cc(Br)cc1Br`, the result was inactive.

Consider `c1ccc2c(c1)ccc1ncccc12`, for which the AC50 was 6.01 µM (active). `CC(C)(c1cc(Br)c(OCCO)c(Br)c1)c1cc(Br)c(OCCO)c(Br)c1`: the result was inactive. Take `CCCCC/C=C\C/C=C\CCCCCCCC(=O)OC`: the AC50 is 20 µM (active). Turning to `O=C(Nc1ccccc1SSc1ccccc1NC(=O)c1ccccc1)c1ccccc1`, the result was inactive. Turning to `O=C1CCCN1CCO`, the outcome was inactive. Same read-out and setting: in the case of `CO[Si](OC)(OC)c1ccccc1` it was “inactive”. As to `CN1C(=O)N(C)C(O)C1O` (configuration not stated), the result was inactive. On the same count and under the same terms, in the case of `CC1OC1C1CCC2(C)OC2C1` (configuration not stated) it was “inactive”; in that of `S=C(NC1CCCCC1)NC1CCCCC1`, “inactive”. With `CCOC(=O)c1ccccc1C(=C1C=C(Br)C(=O)C(Br)=C1)c1cc(Br)c(O)c(Br)c1`, the AC50 is 18.2 µM (active) and 12.6 µM (active). As to `O=C(c1ccc(O)cc1)c1ccc(O)cc1O`, the outcome was inactive. `N#[N+]c1ccc2c(S(=O)(=O)[O-])cccc2c1O`: the outcome was inactive. On the same count and under the same terms, in the case of `O=c1c2ccccc2oc2ccccc12` it was “inactive”; in that of `COc1ccc2nc(N)sc2c1`, “inactive”.
